CHRM1 PAM = potentiates human M1 receptor response to acetylcholine; P11229; CHO-K1 hM1, Fluo-8 calcium fluorescence, ACh EC20; 0% = ACh EC20, 100% = maximal ACh; activation, % at 3 µM; 360,000 compounds, 0.088% hits; AID 588819; in the data active = activation above about 19%, passing the limit was not always enough
Target sequence (P11229 whole entry, looked up): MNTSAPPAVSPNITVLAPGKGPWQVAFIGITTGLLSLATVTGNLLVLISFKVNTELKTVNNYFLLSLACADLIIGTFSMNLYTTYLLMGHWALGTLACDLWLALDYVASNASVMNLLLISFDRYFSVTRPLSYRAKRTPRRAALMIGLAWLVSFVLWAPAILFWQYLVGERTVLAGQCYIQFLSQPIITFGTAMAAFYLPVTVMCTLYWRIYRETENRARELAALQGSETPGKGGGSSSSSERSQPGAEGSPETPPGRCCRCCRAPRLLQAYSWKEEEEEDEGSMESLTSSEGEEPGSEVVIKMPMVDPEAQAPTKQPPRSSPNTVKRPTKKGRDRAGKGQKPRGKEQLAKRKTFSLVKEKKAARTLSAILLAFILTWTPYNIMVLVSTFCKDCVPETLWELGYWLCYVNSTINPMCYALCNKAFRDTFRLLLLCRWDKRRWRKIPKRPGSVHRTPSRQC
M1 ag = human M1 muscarinic receptor agonism. 360,000 compounds, 0.33% hits. CHO-K1 hM1, Fluo-8 calcium fluorescence, agonist mode; 0% DMSO, 100% acetylcholine EC100. activation, % at 3 µM;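 active = activation above the run's mean compound activation plus 3 SD, cut at about 16% in these data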;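 note: peak over basal fluorescence ratio within a 140 s kinetic read after compound addition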
CHO-K1 Ca antag = nonselective inhibitor or artifact in parental CHO-K1 cells. 360,000 compounds, 0.6% hits. ATP-induced calcium, Fluo-8 fluorescence. inhibition, % at 3 µM;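 active = inhibition above a per-plate cutoff, the plate's mean sample inhibition plus 3 SD, cut at about 24% in these data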;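 note: 0% = DMSO plus EC80 ATP and 100% = DMSO alone without ATP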
CHO-K1 Ca ag = nonselective activator or artifact in parental CHO-K1 cells; Fluo-8 calcium fluorescence; scaled to maximal ATP response, vehicle zero; activation, % at 3 µM; 360,000 compounds, 0.48% hits; AID 602248; in the data active = activation above about 15%;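 note: untransfected CHO-K1 host cells lacking M1 receptor as counterscreen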
M1 antag = human CHRM1 antagonism. AID 588852. CHO-K1 hM1, Fluo-8 calcium fluorescence, ACh EC80 antagonist. inhibition, % at 3 µM. P11229. 360,000 compounds, 1.3% hits;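 active = percent inhibition above its own plate's cutoff, namely the mean of that plate's compound wells plus 3 SD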;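 note: peak over basal fluorescence ratio during 140 s after agonist addition; 0% = ACh EC80 plus DMSO and 100% = DMSO alone without agonist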
M1 PAM parental = M1 PAM counterscreen hit in parental CHO-K1 cells | activation, % at 3 µM | ATP EC20, Fluo-8 calcium fluorescence; 0% at ATP EC20, 100% at ATP max | 360,000 compounds, 0.02% hits;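 active = activation above the run cutoff, the mean activation of all test compounds plus 3 SD, cut at about 40% in these data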;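 note: peak over basal fluorescence ratio in a 140 s read after ATP addition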
* = called active by the depositor. A selection: hits, their analogues and other compounds. The true share with any hit is near 2.4%.

Results for CCOC(=O)C1CCCN(c2cc(=O)n(Cc3ccc(F)cc3)c(=O)[nH]2)C1 (configuration not stated) ?
CHRM1 PAM: -8.6; M1 ag: 22.5*; CHO-K1 Ca antag: -0.6; CHO-K1 Ca ag: 0.4; M1 antag: 0.7; M1 PAM parental: 1.7

What do the screens show for `O=[N+]([O-])c1ccc(C=CC=Cc2ccccc2)cc1`?
CHRM1 PAM: 8.0; M1 ag: -0.8; CHO-K1 Ca antag: -6.0; CHO-K1 Ca ag: 0.8; M1 antag: -6.3; M1 PAM parental: 10.1

What do the screens show for `CN1CCN(c2ccccc2/C=C2/C(=O)Nc3ccccc32)CC1`?
CHRM1 PAM: -30.4; M1 ag: -10.8; CHO-K1 Ca antag: -5.5; CHO-K1 Ca ag: 0.1; M1 antag: 88.7*; M1 PAM parental: 10.2

What do the screens show for `COC(=O)c1[nH]c2c(c1C)C(=O)CC(c1ccc(OC)c(OC)c1)C2` (configuration not stated)?
CHRM1 PAM: -1.4; M1 ag: 3.1; CHO-K1 Ca antag: 11.1; CHO-K1 Ca ag: 23.2*; M1 antag: 1.7; M1 PAM parental: -6.0

What do the screens show for `O=S1c2ccccc2Nc2ccccc21`?
CHRM1 PAM: 27.1*; M1 ag: -5.5; CHO-K1 Ca antag: -10.6; CHO-K1 Ca ag: 0.4; M1 antag: 1.3; M1 PAM parental: 8.9

How did CCCC(=O)Nc1ccccc1-c1nnc(SC)[nH]c1=O do in these assays?
CHRM1 PAM: 6.6; M1 ag: -0.8; CHO-K1 Ca antag: 28.2*; CHO-K1 Ca ag: -0.1; M1 antag: 1.4; M1 PAM parental: 5.5

How did CC(C)(C)c1ccc(C(=O)N2CCC(=O)N([C@H](COCc3ccccc3)Cc3ccccc3)CC2)cc1 do in these assays?
CHO-K1 Ca antag: 5.6; CHO-K1 Ca ag: 5.1; M1 PAM parental: -5.8

What do the screens show for `O=C(Nc1nnc(SCc2c(Cl)cccc2Cl)s1)C1CC(=O)N(c2ccc3c(c2)OCCO3)C1` (configuration not stated)?
CHRM1 PAM: 1.7; M1 ag: -5.2; CHO-K1 Ca antag: -17.8; CHO-K1 Ca ag: 0.9; M1 antag: 33.2*; M1 PAM parental: 16.8

What do the screens show for `CCOC(=O)C1CCN(C(=O)/C(=C/c2ccccc2)NC(=O)c2ccccc2)CC1`?
CHRM1 PAM: 1.2; M1 ag: -3.7; CHO-K1 Ca antag: -7.9; CHO-K1 Ca ag: 16.0*; M1 antag: -10.3; M1 PAM parental: 11.7

What do the screens show for `S=C1NC2CCCCC2N1` (configuration not stated)?
CHRM1 PAM: 12.5; M1 ag: -5.2; CHO-K1 Ca antag: -8.5; CHO-K1 Ca ag: 0.9; M1 antag: -7.2; M1 PAM parental: 8.0

Results for CCC(C)N(CCNC(=O)c1ccc2c(c1)NC(=O)c1ccccc1S2)C1CCCCC1 (configuration not stated) ?
CHRM1 PAM: -22.9; M1 ag: -2.9; CHO-K1 Ca antag: -9.1; CHO-K1 Ca ag: 6.6; M1 antag: 55.7*; M1 PAM parental: 9.0

Results for CC1CCN(CCCCOc2ccccc2Br)CC1 ?
CHRM1 PAM: -12.5; M1 ag: -10.1; CHO-K1 Ca antag: -6.2; CHO-K1 Ca ag: 0.5; M1 antag: 10.1; M1 PAM parental: 19.7

What do the screens show for `COCC(=O)NC1CC2CCCC(C1)N2Cc1ccccc1` (configuration not stated)?
CHRM1 PAM: 2.7; M1 ag: -5.1; CHO-K1 Ca antag: -7.9; CHO-K1 Ca ag: 0.7; M1 antag: -5.7; M1 PAM parental: 6.4

How did CCN(CC(=O)Nc1c(F)cccc1F)C(=O)c1ccc(COc2ccccc2)o1 do in these assays?
CHRM1 PAM: -6.3; M1 ag: -4.0; CHO-K1 Ca antag: 13.3; CHO-K1 Ca ag: 0.1; M1 antag: 0.6; M1 PAM parental: -27.6

Results for CCCCC1(C(=O)OCC)CC(CSC(=N)N)OC1=O (configuration not stated) ?
CHRM1 PAM: 7.9; M1 ag: -9.8; CHO-K1 Ca antag: 7.7; CHO-K1 Ca ag: 19.0*; M1 antag: 3.4; M1 PAM parental: 5.4

How did CC(C)n1c(NCc2ccccc2O)nc2ccccc21 do in these assays?
CHRM1 PAM: 8.6; M1 ag: -4.4; CHO-K1 Ca antag: 1.3; CHO-K1 Ca ag: 23.2*; M1 antag: -8.3; M1 PAM parental: 16.9

What do the screens show for `O=C1c2cccc3c(N4CCCCC4)ccc(c23)C(=O)N1c1ccccc1O`?
CHRM1 PAM: -12.9; M1 ag: 39.9*; CHO-K1 Ca antag: 29.6*; CHO-K1 Ca ag: 35.8*; M1 antag: 43.5*; M1 PAM parental: -6.7

What do the screens show for `O=C(O)CCCCn1c(SCc2cc(=O)n3cc(Cl)ccc3n2)nc2ccsc2c1=O`?
CHRM1 PAM: 3.2; M1 ag: -6.8; CHO-K1 Ca antag: -0.9; CHO-K1 Ca ag: 0.6; M1 antag: -7.9; M1 PAM parental: 13.1

What do the screens show for `CC1=CC(=O)Nc2ncccc2O1`?
CHRM1 PAM: 18.7; M1 ag: 1.2; CHO-K1 Ca antag: -8.5; CHO-K1 Ca ag: 0.0; M1 antag: -16.7; M1 PAM parental: -11.4

How did Cn1c(NCc2ccccc2O)nc2ccccc21 do in these assays?
CHRM1 PAM: 1.0; M1 ag: -4.9; CHO-K1 Ca antag: 5.9; CHO-K1 Ca ag: 0.1; M1 antag: -1.8; M1 PAM parental: 3.6

Results for Cc1c(NC(=O)c2cc(CC(C)C)on2)c(=O)n(-c2ccccc2)n1C ?
CHRM1 PAM: 10.9; M1 ag: -12.5; CHO-K1 Ca antag: 1.6; CHO-K1 Ca ag: -0.1; M1 antag: -24.2; M1 PAM parental: 16.6

How did Nc1c(C(=O)CSc2n[nH]c(-c3ccccc3Br)n2)c(=O)[nH]c(=O)n1C1CC1 do in these assays?
CHRM1 PAM: -6.5; M1 ag: -3.8; CHO-K1 Ca antag: -6.3; CHO-K1 Ca ag: 0.7; M1 antag: 10.7; M1 PAM parental: 6.7

Results for COc1ccc(-n2c(C)cc(C(=O)COC(=O)Cn3cnc4ccccc43)c2C)cc1 ?
CHRM1 PAM: -11.7; M1 ag: 2.1; CHO-K1 Ca antag: 33.2*; CHO-K1 Ca ag: 8.6; M1 antag: 20.2*; M1 PAM parental: 2.0

What do the screens show for `COc1cccc(Cl)c1NC(=O)N1CCN(c2cc(C)nc3ccccc23)CC1`?
CHRM1 PAM: 0.0; M1 ag: -9.2; CHO-K1 Ca antag: -26.9; CHO-K1 Ca ag: -0.4; M1 antag: -7.9; M1 PAM parental: 14.8

Results for NCCCCCc1nnc(SCc2cccc(Cl)c2)o1 ?
CHRM1 PAM: -25.2; M1 ag: -6.4; CHO-K1 Ca antag: -1.5; CHO-K1 Ca ag: 0.3; M1 antag: 29.9*; M1 PAM parental: 12.0

How did O=C(CCc1c[nH]c2ccccc12)NC(Cc1c[nH]c2ccccc12)C(=O)O (configuration not stated) do in these assays?
CHRM1 PAM: 16.6; M1 ag: -1.6; CHO-K1 Ca antag: -8.1; CHO-K1 Ca ag: -0.4; M1 antag: -12.1; M1 PAM parental: 19.5

How did CCSc1ccc2c(c1)N(CCCN1CCN(C)CC1)c1ccccc1S2 do in these assays?
CHRM1 PAM: -19.3; M1 ag: -6.0; CHO-K1 Ca antag: 6.6; CHO-K1 Ca ag: 2.8; M1 antag: 22.5; M1 PAM parental: 13.7

How did CCOC(=O)c1ccccc1-n1c(C)cc(C2N=C(N)Nc3nc4ccccc4n32)c1C (configuration not stated) do in these assays?
CHRM1 PAM: -36.6; M1 ag: -15.0; CHO-K1 Ca antag: -14.4; CHO-K1 Ca ag: 0.5; M1 antag: 80.9*; M1 PAM parental: 3.6

Screens from PubChem BioAssay.
